Screen size: about 38,000 compounds; about 1,200 (3.2%) showed an effect of 50% or more. The median lay at about -58%. Many of the other results were omitted from the sample, so strong results are more common in it than they were.

For the assay, the system named is Plasmodium falciparum. The assay is described as follows: Calibr Malaria Delayed Death Assay SOP. It counts as functional, organism-based. Also noted: scale not given: in the data most compounds retested in dose-response had high values. Conditions: concentration 4.99e-06 (unit not given; other assays of the set use mol/L).
For the molecule `O=S(=O)(CC1CCCCO1)Nc1c(F)cccc1-n1cccn1` (stereo not given), the “Percent Effect” value is on record as -6.246%. Regarding `CN(Cc1nc2ccccc2c(=O)[nH]1)C[C@@H]1CCCN2CCCC[C@H]12`, the “Percent Effect” value was -16.14%. Turning to `CC(=O)N1CCCN(CC(C)(O)c2cccc(C(F)(F)F)c2)CC1` (stereo not given), the “Percent Effect” value was determined as -93.83%. Take `c1cnn(CC2CCN(c3nc(C4CC4)nc4c3CCNCC4)CC2)c1`: the “Percent Effect” value is listed as 90.7%. In the case of `CC1CCN(C(=O)CN(Cc2ccco2)C2CC2)CC1` it was -121%; in that of `CN(C)C(=O)CN1CCCC1c1cccc(Cc2ccccc2F)n1` (stereo not given), 67.28%. Turning to `CCc1ncc(C(=O)N(C)CCc2nc3cc(OC)ccc3[nH]2)cn1`, the “Percent Effect” value was -128%.

With `Cc1ccc(S(=O)(=O)N2C[C@H](C3CC3)[C@@H](N)C2)cc1F`, the “Percent Effect” value is 14.36%. In the case of `COCC1CN(Cc2ccoc2)Cc2nn(CC3CC3)cc21.O=C(O)C(F)(F)F` (stereo not given) it was -62.03%; in that of `CN(C)[C@@H]1CCN(c2ncccn2)[C@H]1Cc1ccccc1`, 77.2%. Regarding `CCn1ccc(NS(=O)(=O)c2cccc(COC)c2)n1`, the “Percent Effect” value was -78.42%.

Consider `N#CCCN(Cc1ccco1)C(=O)CN1CCCC1c1cccs1` (stereo not given), for which the “Percent Effect” value came to 2.269%.

Consider `CCOCCN1CCN(C(C)C(=O)Nc2ccnn2C(C)C)CC1` (stereo not given), for which the “Percent Effect” value is recorded as -116%. Consider `Cc1ccccc1C1CCN(CCNC(=O)CS(C)(=O)=O)C1` (stereo not given), for which the “Percent Effect” value worked out at -6.702%. The figure for `COc1ccccc1-c1ncc(CN2CCCC(CCC(N)=O)C2)s1` (stereo not given) is -45.2%; for `O=C(O)c1cc(S(=O)(=O)Nc2cccc3c2OCCO3)c(Cl)cc1F` it is -73.09%; for `Cc1cc(CN(C)CC2CCCN(CCc3ccc(Cl)cc3)C2)[nH]n1` (stereo not given) it is -73.95%. `O=C(c1coc(COc2cccc3cnccc23)n1)N1CCCCCC1`: the “Percent Effect” value is listed as 16.31%. Consider `CC(Nc1nc(-c2ccccc2)nc2c1CCNCC2)c1cccnc1` (stereo not given), for which the “Percent Effect” value was 90.56%. On to `Cn1cccc1C(=O)N1Cc2c(CN3CCCCC3)nn(C)c2C1`, for which the “Percent Effect” value is listed as -1.788%.

As to `Cc1cc(C)n(C2CN(CCc3ccncc3)C2)n1`, the “Percent Effect” value is given as -117%. In the case of `N#Cc1cccc(OCCN2CCCC2C(=O)N2CCSCC2)c1` (stereo not given), the “Percent Effect” value is listed as 50.57%. Regarding `COCCN(Cc1cc(O)nc2ccccc12)C(=O)NC(C)C`, the “Percent Effect” value is given as -37.53%.

Regarding `NC(=O)C(NC1CCN(CC2CCCCC2)CC1)c1ccccc1` (stereo not given), the “Percent Effect” value is -76.74%.

As to `Cl.Nc1cccnc1N1CCCCCC1`, the “Percent Effect” value is -85.39%. Regarding `Cc1nn(CC(C)C)c(N(C)C)c1CNCc1ccc(CO)c(F)c1`, the “Percent Effect” value is given as -6.96%. On to `CN(C)c1ccc(CNC2=NCCCN2)cc1.I`, for which the “Percent Effect” value is reported as -57.09%. In the case of `CC(C)NC(=O)c1nnn(-c2ccccc2)c1C1CC1`, the “Percent Effect” value is reported as -103.7%. As to `Cc1ccc(F)c(S(=O)(=O)N2CCCC2c2ccncc2)c1` (stereo not given), the “Percent Effect” value is -74.84%. For the molecule `CCSc1cc(C(=O)NCCC(=O)N(C)C)ccn1`, the “Percent Effect” value was -118.1%. For the molecule `CC(O)CCN(C)C(=O)Nc1cccc(F)c1` (stereo not given), the “Percent Effect” value is reported as -108.7%. As for `Cc1ccc(CN2CCC3(CCN(Cc4ccncc4)CC3)CC2)cc1`, the “Percent Effect” value worked out at 77.61%.

As to `COc1ccc(C[C@@H]2CC[C@H](CN(C)C3CCN(C)CC3)O2)cc1`, the “Percent Effect” value was 49.48%. In the case of `O=C(NCc1ccccc1)NCC(O)c1cccc(F)c1` (stereo not given) it was -134.7%. As to `Cc1ccc(-c2cc(CNc3ncnc4c3CCNCC4)no2)cc1`, the “Percent Effect” value is 62.41%. Turning to `c1nc(N2CCc3[nH]cnc3C2)c2cc[nH]c2n1`, the “Percent Effect” value is -49.27%. Turning to `COc1c(CNCCc2c[nH]c3cc(F)ccc23)c(C)nn1C`, the “Percent Effect” value is recorded as 49.69%. `CN(C)C(=O)CO[C@H]1CN(Cc2ccc3c(c2)OCO3)[C@@H]2COC[C@H]12.O=C(O)C(F)(F)F`: the “Percent Effect” value is given as -65.25%.

In the case of `CC(=O)Nc1nc(C(=O)NCc2ccc(OC(C)C)nc2)cs1`, the “Percent Effect” value was -75.22%. The figure for `CN(Cc1ccccn1)C1CC2(CCN(Cc3ccccn3)CC2)C1.O=C(O)C(F)(F)F.O=C(O)C(F)(F)F` is -38.28%; for `Cc1nc(C)n(CC2CCCN2Cc2ccn(-c3ccccc3)n2)n1` (stereo not given) it is -118.1%. The figure for `CCC(O)(CNCc1ccncc1)c1ccc(Br)cc1` (stereo not given) is 3.807%. For the molecule `CCc1c(C)sc2ncnc(N3C[C@H](O)[C@@H](N4CCCC4)C3)c12`, the “Percent Effect” value was 60.55%.

As to `O=C(Nc1cccc(OCC(F)F)n1)c1ccncc1`, the “Percent Effect” value was -44.55%. For `CC(C)N1CCCC(C(=O)NCCc2csc(-c3ccncc3)n2)C1` (stereo not given), the “Percent Effect” value is on record as -80.76%. With `CC(=O)N1[C@H](Cn2cncn2)C[C@@H]2CN(Cc3nccs3)CC[C@@H]21`, the “Percent Effect” value is -179.2%.

As to `COc1ccc(C(NCc2cccc(C#N)c2)C(C)C)cc1` (stereo not given), the “Percent Effect” value was -12.81%. In the case of `Cn1ccnc1CN1CCCC2(CCN(CC3CCCO3)CC2)C1.O=C(O)C(F)(F)F.O=C(O)C(F)(F)F` (stereo not given), the “Percent Effect” value is recorded as 15.47%. Regarding `CC(C)COC[C@H]1CC[C@H]2[C@H](CCN2C(=O)c2ccncc2F)O1.O=C(O)C(F)(F)F`, the “Percent Effect” value was -129.5%.

For the molecule `Cc1cc(=O)[nH]c(=O)n1-c1ccccc1Br`, the “Percent Effect” value amounted to -82.44%. With `O=C(NCCn1cccn1)c1ccn(-c2cccc(F)c2)n1`, the “Percent Effect” value is given as -72.56%. As for `Cc1ccccc1C1(CNCc2cnc(N3CCOCC3)nc2)CC1`, the “Percent Effect” value worked out at 50.04%. For the molecule `Cn1cc(CN2CCCC23CCN(C(=O)c2ccsc2)CC3)cn1.O=C(O)C(F)(F)F`, the “Percent Effect” value is -0.2713%. For `CC(C)(C)n1cc(C2=CCN(CCc3ccccc3)CC2)cn1`, the “Percent Effect” value is listed as 67.25%. With `COc1ccc(CNc2nc(N3CCOCC3)ns2)cc1`, the “Percent Effect” value was -61.76%. For the molecule `O=S(=O)(Cc1ccccc1F)NCCCN1CCCCC1`, the “Percent Effect” value is given as 18.19%. Consider `CCOCc1ccc(CNC2=NCCCN2)cc1.I`, for which the “Percent Effect” value turned out to be 55.49%. On to `Cc1ccoc1C(=O)N1Cc2c(CN3CCCCC3)nn(C)c2C1.O=CO`, for which the “Percent Effect” value was -35.59%. Turning to `COCCn1ccnc1C1CCCN(c2ncnc3c(C)csc23)C1` (stereo not given), the “Percent Effect” value was -130.5%. Consider `O=C(CC1CCCC1)N1C[C@@H]2CCN(c3cccnc3)C[C@@H]2C1.O=C(O)C(F)(F)F`, for which the “Percent Effect” value is -61.89%.

Take `CC1=N[C@@]2(CC[C@@H]3CN(Cc4ccccc4F)C[C@@H]32)C(=O)N1CC1CC1.O=C(O)C(F)(F)F`: the “Percent Effect” value amounted to 66.32%. For the molecule `Nc1nc2c(c(NC(=O)Nc3ccc(Cl)c(Cl)c3)n1)CCCC2`, the “Percent Effect” value is -65.1%. As to `COc1ccc(Cl)cc1NC(=O)N1CCc2nc(NC(C)=O)sc2C1`, the “Percent Effect” value is recorded as -92.85%. The figure for `Cc1noc(C)c1CNC1CCN(c2ccccc2OC(F)F)C1` (stereo not given) is 63.44%; for `CCc1ccc(OCCn2cccn2)cc1` it is -75.63%.

Source of the values: ChEMBL document CHEMBL3988442, “University of Dundee, Small-Polar-MMV Screening Library” (2021).
